# “And” between values parts separate entries of the source, which are not always exact repeats. Equal entries are not always repeated. Records with an inconclusive call do not appear. Values without a mark were called inactive. The source made the active and inactive calls. Calls come from the whole dose curve; as a rule, active = well fitted curve in the direction sought with a large enough effect; inconclusive = small, poorly fitted or top-dose-only effect, or another doubt; inactive = no such curve, though single readings can be large; an effect the other way counts as inactive or inconclusive.
# Columns and labels:
# [1] = Quantitative highthroughput screen to assess conditional lethalithy of NOMO1 cells grown in RPMI1640 with untreated serum (RPMI+s) (AID 1963876); conditions: NOMO1 AML cells in RPMI+serum, CellTiter-Glo viability, 48 h; series mostly up to 45.8 µM; note: nearly all actives have a fitted effect of over 35% in size;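 for viability: 100% = DMSO wells and 0% = empty wells without cells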
# Summary of the method: (§1)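 Each medium arm—HPLM with 10% dialyzed FBS, or RPMI1640 with 5 mM glucose and 10% untreated or dialyzed FBS—was screened against an 11-point, 3-fold compound titration for 48 h at 37 °C, with CellTiter-Glo luminescence as endpoint.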
# [2] = Quantitative highthroughput screen to assess conditional lethalithy of P12 Ichikawa cells grown in Human Plasma-Like Medium with dialyzed fetal bovine serum (HPLM+ds) (AID 1963879); conditions: ATP luminescence, 48 h; Potency: viability; series mostly up to 45.8 µM; note: nearly all actives have a fitted effect of over 35% in size
# Summary of the method: as §1
# [3] = Quantitative highthroughput screen to assess conditional lethalithy of P12 Ichikawa cells grown in RPMI1640 with dialyzed fetal bovine serum (RPMI+ds) (AID 1963880); conditions: ATP luminescence, 48 h; Potency: P12-Ichikawa viability; series mostly up to 45.8 µM; note: nearly all actives have a fitted effect of over 35% in size;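 for viability: 100% = DMSO wells and 0% = empty wells on each plate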
# Summary of the method: as §1
# [4] = Quantitative highthroughput screen to assess conditional lethalithy of P12 Ichikawa cells grown in RPMI1640 with untreated serum (RPMI+s) (AID 1963881); conditions: ATP luminescence, 48 h; Potency: viability; series mostly up to 45.8 µM; note: nearly all actives have a fitted effect of over 35% in size;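 for viability: 100% = DMSO wells and 0% = empty wells without cells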
# Summary of the method: as §1
# [5] = Quantitative highthroughput screen to assess conditional lethalithy of SEM cells grown in Human Plasma-Like Medium with dialyzed fetal bovine serum (HPLM+ds) (AID 1963882); conditions: SEM B-ALL cells in HPLM+ds, CellTiter-Glo viability, 48 h; series mostly up to 45.8 µM; note: nearly all actives have a fitted effect of over 35% in size
# Summary of the method: as §1
# [6] = Quantitative highthroughput screen to assess conditional lethalithy of SEM cells grown in RPMI1640 with unreated serum (RPMI+s) (AID 1963883); conditions: SEM B-ALL cells, CellTiter-Glo viability, 48 h; series mostly up to 45.8 µM; note: nearly all actives have a fitted effect of over 35% in size;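 for viability: 100% = DMSO wells and 0% = empty wells without cells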
# Summary of the method: as §1
# [7] = Quantitative highthroughput screen to assess conditional lethalithy of NOMO1 cells grown in Human Plasma-Like Medium with dialyzed fetal bovine serum (HPLM+ds) (AID 1963878); conditions: NOMO1 AML cells in HPLM+ds, CellTiter-Glo viability, 48 h; series mostly up to 45.8 µM; note: nearly all actives have a fitted effect of over 35% in size;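 for viability: 100% = DMSO wells and 0% = empty wells on each plate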
# Summary of the method: as §1
# [8] = Quantitative highthroughput screen to assess conditional lethalithy of SEM cells grown in RPMI1640 with dialyzed fetal bovine serum (RPMI+ds) (AID 1963884); conditions: SEM B-ALL cells, RPMI+dialyzed FBS, CellTiter-Glo viability, 48 h; series mostly up to 45.8 µM; note: nearly all actives have a fitted effect of over 35% in size;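 for viability: 100% = DMSO control wells and 0% = empty wells without cells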
# Summary of the method: as §1
# [9] = Cellular viability qHTS for adrenocortical cancer (ACC) cell line SW-13 (AID 1963989); conditions: SW-13 ACC cells viability, CellTiter-Glo, 48 h; activity (max response): hits give low values; note: nearly all actives have a fitted effect of over 65% in size;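 for activity (max response): cells grown in serum-free medium with ITS supplement; % is set by controls: 0 for no effect and ±100 for the full control effect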
# Summary of the method: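 48 h treatment, SW-13 in ITS/DMEM serum-free; doses up to 46 uM; readout CellTiter-Glo luminescence; curve fit four-parameter logistic.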
# [10] = Cellular viability qHTS for adrenocortical cancer (ACC) cell line NCI-H295R (AID 1963990); conditions: CellTiter-Glo ATP luminescence, 48 h; series mostly up to 46.1 µM; note: nearly all actives have a fitted effect of over 60% in size;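 for activity change, negative = viability loss: 0% = DMSO only wells and -100% = full killing with cytotoxic reference compound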
# Summary of the method: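 Compound titrations (up to 46 uM final) are applied to NCI-H295R cultures for 48 h at 37C. Viable cell number is estimated by CellTiter-Glo signal, normalised to DMSO and doxorubicin controls.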
# Potency is the fitted concentration of half-maximal effect.
compound,measurement,setting,value
CC(C)(C)[C@H](NC(=O)c1ccc(N)c(Cl)c1)C(=O)N1CCC[C@@H]1C(=O)N[C@H](C#N)CC(=O)O,Potency,[1],105 nM (active)
same,Potency,[2],372 nM (active)
same,Potency,[3],1050 nM (active)
same,Potency,[4],418 nM (active)
same,viability,[5],112% [at 3.51 µM]
same,viability,[6],92.8% [at 3.51 µM]
COc1ccc2c3n(c(=NC(=O)c4cccnc4)nc2c1OC)CCN3,Potency,[1],inactive
same,Potency,[7],7430 nM (active)
same,Potency,[5],20900 nM (active)
same,Potency,[8],9350 nM (active)
same,activity (max response),[9],2.77%
same,"activity change, negative = viability loss",[10],-25.5% [at 3.81 µM]
Cc1c(O)cccc1C(=O)N[C@@H](CSc1ccccc1)[C@H](O)CN1C[C@H]2CCCC[C@@H]2C[C@@H]1C(=O)NC(C)(C)C,Potency,[1],inactive
same,Potency,[7],inactive
same,Potency,[3],inactive
same,Potency,[4],inactive
same,Potency,[5],inactive
same,Potency,[6],inactive
same,Potency,[8],inactive
O=c1c2ccccc2nc2n1CCc1c-2[nH]c2ccccc12,Potency,[1],inactive
same,Potency,[7],inactive
same,Potency,[4],13200 nM (active)
Nc1nc(N)c2nc(CNc3ccc(C(=O)NC(CCC(=O)O)C(=O)O)cc3)cnc2n1 (stereo not drawn),Potency,[1],inactive
same,Potency,[6],41.8 nM (active)
N#CC(=C(N)Sc1ccccc1N)C(C#N)=C(N)Sc1ccccc1N,Potency,[1],inactive
same,Potency,[2],inactive
same,Potency,[4],inactive
NC1=N[C@@]2(c3cc(NC(=O)c4ccc(F)cn4)ccc3F)COC[C@@H]2CS1,Potency,[1],372 nM (active)
same,Potency,[2],1870 nM (active)
same,Potency,[3],3320 nM (active)
same,Potency,[4],1660 nM (active)
same,Potency,[8],inactive
CCOC(=O)[C@H]1O[C@H]1C(=O)N[C@@H](CC(C)C)C(=O)NCCC(C)C,Potency,[1],23500 nM (active)
same,Potency,[3],inactive
same,Potency,[4],inactive
same,Potency,[5],inactive
same,Potency,[6],inactive
same,Potency,[8],inactive
CN1C(C(=O)Nc2ccccn2)=C(O)c2ccccc2S1(=O)=O,Potency,[1],11800 nM (active)
same,Potency,[2],11800 nM (active)
same,Potency,[3],16600 nM (active)
same,Potency,[4],14800 nM (active)
same,activity (max response),[9],-11.3% and -19.8%
same,Potency,[10],inactive
CN[C@@H](C)C(=O)N[C@H]1CCCC[C@H]2CC[C@@H](C(=O)N[C@@H](c3ccccc3)c3cn(CCCCc4ccc(CCCCn5cc([C@@H](NC(=O)[C@@H]6CC[C@@H]7CCCC[C@H](NC(=O)[C@H](C)NC)C(=O)N76)c6ccccc6)nn5)cc4)nn3)N2C1=O,Potency,[1],inactive
same,Potency,[2],inactive
same,Potency,[3],inactive
same,Potency,[4],inactive
same,Potency,[5],inactive
same,activity (max response),[9],-2.95%
same,Potency,[10],inactive
CC[C@@H]1C(=O)N(C)c2cnc(Nc3ccc(C(=O)NC4CCN(C)CC4)cc3OC)nc2N1C1CCCC1,Potency,[1],66.2 nM (active)
same,Potency,[2],26.4 nM (active)
same,Potency,[3],33.2 nM (active)
same,Potency,[4],33.2 nM (active)
same,Potency,[5],37.2 nM (active)
same,Potency,[6],46.9 nM (active)
same,Potency,[8],46.9 nM (active)
same,Potency,[9],35.5 nM (active)
FC(F)(F)c1ccc(C=Cc2nc(COc3ccc(CCCCn4ccnn4)cc3)co2)cc1,Potency,[1],2350 nM (active)
same,Potency,[2],935 nM (active)
same,Potency,[5],inactive
same,Potency,[8],9.3 nM (active)
C#C[C@]1(O)CC[C@@H]2[C@@H]3CCc4cc(O)ccc4[C@H]3CC[C@@]21C,Potency,[1],inactive
same,Potency,[3],16600 nM (active)
same,Potency,[5],14800 nM (active)
same,Potency,[8],11800 nM (active)
O=C(O)c1ccc(-c2cc3cccnc3c(-c3ccc4nonc4c3)n2)cc1,Potency,[1],inactive
same,Potency,[2],inactive
same,Potency,[4],inactive
CO[C@H]1C=CO[C@@]2(C)Oc3c(C)c(O)c4c(O)c(c(C=NN5CCN(C)CC5)c(O)c4c3C2=O)NC(=O)C(C)=CC=C[C@H](C)[C@H](O)[C@@H](C)[C@@H](O)[C@@H](C)[C@H](OC(C)=O)[C@H]1C,Potency,[1],inactive
same,Potency,[3],2380 nM (active)
same,Potency,[4],3780 nM (active)
same,Potency,[8],inactive
COCCCOc1ccnc(CS(=O)c2nc3ccccc3[nH]2)c1C (stereo not drawn),Potency,[1],inactive
same,Potency,[2],inactive
same,Potency,[3],inactive
same,Potency,[4],inactive
same,Potency,[5],inactive
same,Potency,[6],inactive
same,Potency,[8],inactive
same,activity (max response),[9],10.6% and -5.29%
same,Potency,[10],inactive
CCC(=O)O[C@]1(C(=O)CO)CC[C@H]2[C@@H]3CCC4=CC(=O)CC[C@]4(C)[C@@H]3CC[C@@]21C,Potency,[1],inactive
same,Potency,[6],743 nM (active)
same,Potency,[8],1180 nM (active)
C=CC(=O)Nc1cc(NC(=O)c2ccc(C)c(NC(=O)c3ccno3)c2)cc(C(F)(F)F)c1,Potency,[1],inactive
same,Potency,[2],inactive
same,Potency,[4],inactive
same,Potency,[5],inactive
same,Potency,[6],inactive
CC=CC1=C(C(=O)O)N2C(=O)[C@H](NC(=O)[C@H](N)c3ccc(O)cc3)[C@@H]2SC1,Potency,[1],1180 nM (active)
same,Potency,[2],9350 nM (active)
same,Potency,[3],13200 nM (active)
same,Potency,[4],9350 nM (active)
same,Potency,[6],inactive
same,Potency,[8],inactive
CCCCCCCCCCCC1=C(O)C(=O)C=C(O)C1=O,Potency,[1],332 nM (active)
same,Potency,[3],3320 nM (active)
same,Potency,[4],2090 nM (active)
same,Potency,[5],inactive
same,Potency,[6],inactive
same,activity (max response),[9],-2.06%
same,Potency,[10],inactive
Nc1ccc(-c2ccc3ncc4ccc(=O)n(-c5cccc(C(F)(F)F)c5)c4c3c2)cn1,Potency,[1],83.3 nM (active)
same,Potency,[2],148 nM (active)
same,Potency,[9],708 nM (active)
same,Potency,[10],126 nM (active)
CN(C(Cc1ccc(OS(=O)(=O)c2cccc3cnccc23)cc1)C(=O)N1CCN(c2ccccc2)CC1)S(=O)(=O)c1cccc2cnccc12 (stereo not drawn),Potency,[1],inactive
same,Potency,[3],18700 nM (active)
same,Potency,[4],14800 nM (active)
same,activity (max response),[9],5.6%
same,Potency,[10],inactive
